Potency data for 13 compounds are collected here from PubChem BioAssay AID1224861 (National Center for Advancing Translational Sciences (NCATS), 2016).

Results filed as inconclusive are left out. Where a call stands in place of a potency, no number is given. The source made the active and inactive calls. The call rests on the fitted dose curve; in most records, active means well fitted cell-killing curve with a large enough effect; inconclusive means small, poorly fitted or top-dose-only effect, or effect the other way; inactive means flat fitted curve, though single readings scatter.

The nature of the assay: Compound cytotoxicity measured by an ATP content assay as a counter-screen for lead compounds in human astrocytes. The note with it: human astrocytes viability, ATP luminescence; series mostly up to 46.1 µM. In outline: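 Cytotoxicity expressed as percent inhibition of cell viability from ATP-dependent luminescence, read after 10 min at room temperature with 1:1 kit reagent. Compound exposure times matched the primary screens, e.g. 6, 24 or 72 h, in cultured human astrocytes.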
As to `NC(N)=NN=C(/C=C/c1ccc([N+](=O)[O-])o1)/C=C/c1ccc([N+](=O)[O-])o1`, the Potency is 3460 nM (active).
The result for `COc1cc(NC(C)CCCN)c2ncccc2c1` (stereo not drawn) reads “inactive”.
`CN(C)c1ccc(N=NS(=O)(=O)O)cc1`: the Potency result was “inactive”.
In the case of `CNC1[C@H](O)C(O[C@@H]2C(O)C(O[C@H]3O[C@H]([C@@H](C)NC)CC[C@H]3N)[C@@H](N)C[C@H]2N)OC[C@]1(C)O` (stereo partly drawn) it was “inactive”; in that of `O[C@@H](COc1cccc2ncccc12)CN1CCN(C2c3ccccc3[C@@H]3[C@H](c4ccccc42)C3(F)F)CC1` (stereo partly drawn), “inactive”.
For `O=C(C=CC=Cc1ccc2c(c1)OCO2)N1CCCCC1`, the Potency result is “inactive”.
As for `CN1CC(=O)N/C1=N/C(=O)Nc1cccc(Cl)c1`, the Potency entry is “inactive”.
Consider `N#CC1(c2ccc(NC(=O)c3cccnc3NCc3ccncc3)cc2)CCCC1`, for which the Potency result was “inactive”.
The result for `Nc1ncnc2c1ncn2[C@@H]1O[C@@H](CO)[C@H](O)[C@H]1O` reads “inactive”.
The result for `[O-][n+]1ccccc1SSc1cccc[n+]1[O-]` reads 112 nM (active).
In the case of `O=C(Nc1ccc(C(=O)O)c(O)c1)c1ccccc1` it was “inactive”; in that of `CC=CC[C@@H](C)C(=O)[C@H]1C(=O)N[C@@H](C(C)C)C(=O)N(C)CC(=O)N(C)[C@@H](CC(C)C)C(=O)N[C@@H](C(C)C)C(=O)N(C)[C@@H](CC(C)C)C(=O)N[C@@H](C)C(=O)N[C@H](C)C(=O)N(C)[C@@H](CC(C)C)C(=O)N(C)[C@@H](CC(C)C)C(=O)N(C)[C@@H](C(C)C)C(=O)N1C`, “inactive”.
`C[C@H](NC(=O)C(=O)Nc1ccccc1C(C)(C)C)C(=O)N[C@@H](CC(=O)O)C(=O)COc1c(F)c(F)cc(F)c1F`: the Potency entry is “inactive”.
